Measurements reported in PubChem BioAssay AID651601 (Sanford-Burnham Center for Chemical Genomics, 2012).
Activity calls are given as the source filed them.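 Rule for the calls: active = CXCR6 mean IC50 below 15 µM, and neither CCR6 nor CXCR5 mean IC50 under five times that; inactive = the rest.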

molecular target: C-C chemokine receptor type 6 (Homo sapiens) (UniProt P51684); test: chemokine receptor panel antagonism: CCR6, CXCR5, CXCR6, profiling panel, selectivity assay for CXCR6 antagonist project, cell-based, CHO-K1 PathHunter beta-arrestin, luminescence (AID 651601); details: antagonist mode, mean of runs
Sequence (P51684 whole entry, looked up): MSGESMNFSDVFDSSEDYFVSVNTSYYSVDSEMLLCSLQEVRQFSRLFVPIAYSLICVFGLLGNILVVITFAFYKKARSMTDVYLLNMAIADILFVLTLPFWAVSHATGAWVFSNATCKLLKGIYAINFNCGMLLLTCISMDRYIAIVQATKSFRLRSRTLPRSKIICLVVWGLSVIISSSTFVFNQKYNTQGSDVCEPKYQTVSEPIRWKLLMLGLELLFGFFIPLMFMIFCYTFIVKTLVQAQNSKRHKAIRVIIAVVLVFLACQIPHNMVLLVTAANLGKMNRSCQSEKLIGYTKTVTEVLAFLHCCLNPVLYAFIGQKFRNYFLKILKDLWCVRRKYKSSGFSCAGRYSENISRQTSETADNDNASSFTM

SMILES	outcome
O=C(CN1C2CCCC1CC(NC(=O)c1ccccc1)C2)Nc1ccccc1C(F)(F)F (stereo unspecified)	inactive
COc1cccc(C(=O)NC2CC3CCCC(C2)N3CC(=O)Nc2ccccc2C(F)(F)F)c1 (stereo unspecified)	inactive
CN(C)c1ccc(NC(=O)CN2C3CCCC2CC(NC(=O)c2ccccc2)C3)cc1 (stereo unspecified)	inactive
COc1cc(C(=O)NC2CC3CCCC(C2)N3CC(=O)Nc2ccccc2)cc(OC)c1OC (stereo unspecified)	inactive
O=C(CN1C2CCCC1CC(NC(=O)c1ccccc1)C2)Nc1ccccc1 (stereo unspecified)	inactive
COc1cccc(C(=O)NC2CC3CCCC(C2)N3CC(=O)Nc2ccc(N(C)C)cc2)c1 (stereo unspecified)	inactive
